Common to all, as to details: inducer concentration 5 mM; 6 h; Cupriavidus necator H16; minimal medium + 0.4% gluconate
For assay [1], the system named is AcoR/P_H16_RS19445 acetoin biosensor (pEH052). Description: relative induction of RFP reporter vs primary effector; higher = stronger activation. The procedure:
(§1)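 Orthogonality screen of 21 primary inducers against 21 transcription factor/inducible promoter–mRFP biosensors in C. necator H16 in minimal medium, robotic 96-well format, 5 mM inducer, 30 °C. OD-normalised RFP fluorescence was read 6 h later and expressed as relative induction (%) = 100 × (FL compound − FL uninduced)/(FL primary inducer − FL uninduced); mean of n=4. Cognate pairs (100% by definition) omitted.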

In assay [2] the test system is AraC/P_araBAD L-arabinose biosensor (pEH176). Described as above. The procedure:
as §1

The test system of assay [3] is BadR/P_H16_RS27200 cyclohexanecarboxylate biosensor (pEH159). The description is as above. The procedure: as §1
Assay [4] concerns BenM/P_H16_RS09790 benzoate biosensor (pEH148). Described as above. Here is the method:
as §1

Assay [5] deals with FdsR/P_H16_RS03165 formate biosensor (pEH134). Described as above. The procedure: as §1
Assay [6] concerns GabR/P_H16_RS23655 GABA biosensor (pEH256). Described as above. The procedure:
as §1

The test system of assay [7] is HpdA/P_H16_RS24175 L-tyrosine biosensor (pEH158). The description is as above. Here is the method: as §1
For assay [8], the system named is OapR/P_H16_RS01330 beta-alanine biosensor (pEH147). Described as above. The procedure:
as §1

Assay [9] relates to PcaQ/P_H16_RS30145 3,4-dihydroxybenzoate biosensor (pEH161). The description is as above. Here is the method:
as §1

Assay [10] has as its system PhgR/P_H16_RS05530 phenylglyoxylate biosensor (pEH155). The description is as above. The procedure:
as §1

Assay [11] concerns SauR/P_H16_RS13695 sulfonatoacetate biosensor (pEH157). The assay is described as above. Here is the method: as §1
Assay [12] concerns TtdR/P_H16_RS10665 tartrate biosensor (pEH083). The description is as above. The procedure:
as §1

The test system of assay [13] is XdhR/P_H16_RS05055 xanthine biosensor (pEH154). The assay is described as above. The procedure: as §1
In assay [14] the test system is heterologous L-rhamnose-inducible system. The description is as above. The procedure: as §1
In assay [15] the test system is heterologous acrylate-inducible system. Described as above. Here is the method: as §1
For assay [16], the system named is heterologous cumate-inducible system. The assay is described as above. The procedure:
as §1

Assay [17] concerns heterologous itaconate-inducible system. Described as above. Here is the method: as §1
For assay [18], the system named is NahR/P_H16_RS08125 salicylate biosensor (pEH042). Described as above. The procedure: as §1
The test system of assay [19] is AcoR/P_H16_RS19445 acetoin biosensor (pEH052). Description: relative induction of RFP reporter vs primary effector (background-corrected); higher = stronger activation of the biosensor. Here is the method:
(§2)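 C. necator H16 strains, each carrying one of 21 transcription factor/inducible promoter–mRFP biosensor plasmids, were grown in minimal medium in 96-well plates (robotic platform). Each was exposed to 46 structurally or metabolically related compounds at 5 mM at 30 °C. OD-normalised RFP fluorescence was read 6 h later and expressed as relative induction (%) = 100 × (FL compound − FL uninduced)/(FL primary inducer − FL uninduced); mean of n=4.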

Assay [20] deals with AraC/P_araBAD L-arabinose biosensor (pEH176). Described as above. The procedure:
as §2

Assay [21] deals with BenM/P_H16_RS09790 benzoate biosensor (pEH148). The description is as above. The procedure: as §2
Assay [22] deals with FdsR/P_H16_RS03165 formate biosensor (pEH134). The assay is described as above. The procedure:
as §2

Assay [23] relates to GabR/P_H16_RS23655 GABA biosensor (pEH256). The assay is described as above. Here is the method: as §2
Assay [24] has as its system HpdR/P_H16_RS18295 3-hydroxypropanoate biosensor (pEH010). The assay is described as above. The procedure:
as §2

Assay [25] deals with KynR/P_H16_RS14030 L-kynurenine biosensor (pEH136). The assay is described as above. Here is the method:
as §2

The test system of assay [26] is NahR/P_H16_RS08125 salicylate biosensor (pEH042). Described as above. The procedure:
as §2

The test system of assay [27] is OapR/P_H16_RS01330 beta-alanine biosensor (pEH147). The description is as above. Here is the method: as §2
Assay [28] has as its system PcaQ/P_H16_RS30145 3,4-dihydroxybenzoate biosensor (pEH161). The assay is described as above. Here is the method:
as §2

Assay [29] deals with PhgR/P_H16_RS05530 phenylglyoxylate biosensor (pEH155). The description is as above. The procedure:
as §2

Assay [30] has as its system PhhR/P_H16_RS18365 L-phenylalanine biosensor (pEH137). The description is as above. Here is the method: as §2
Assay [31] concerns SauR/P_H16_RS13695 sulfonatoacetate biosensor (pEH157). Described as above. The procedure: as §2
Assay [32] has as its system TtdR/P_H16_RS10665 tartrate biosensor (pEH083). Described as above. Here is the method: as §2
Assay [33] deals with XdhR/P_H16_RS05055 xanthine biosensor (pEH154). The assay is described as above. The procedure: as §2
Assay [34] concerns heterologous inducible system pEH002 (rhamnose/acrylate/cumate/itaconate set). The description is as above. The procedure:
as §2

Assay [35] relates to heterologous inducible system pEH020 (rhamnose/acrylate/cumate/itaconate set). Described as above. The procedure: as §2
In assay [36] the test system is heterologous inducible system pEH040 (rhamnose/acrylate/cumate/itaconate set). The description is as above. Here is the method: as §2
The test system of assay [37] is heterologous inducible system pEH086 (rhamnose/acrylate/cumate/itaconate set). Described as above. The procedure: as §2

SMILES strings stand for the structures.
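For relative induction of RFP reporter vs primary effector (background-corrected) in this document: RFP excited at 585 nm with emission read at 620 nm, culture medium blanks subtracted from fluorescence and absorbance prior to normalisation.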

For the compound `O=C(O)c1ccccc1O` [salicylate], the “relative induction of RFP reporter” value is -1.02% in assay [1]; -0.0255% in [2]; -0.169% in assay [3]; 1.72% in [4]; -11.3% in assay [5]; 1.28% in assay [6]. In addition, the “relative induction of RFP reporter” value was -0.0712% in assay [7]; -0.51% in assay [8]; -0.391% in [9]; -0.369% in [10]; 0.0177% in assay [11]; -0.317% in [12]. Moreover, the “relative induction of RFP reporter” value in [13] was -0.278%; in assay [14] it was 0.019%; in assay [15], -1.06%; in assay [16] it was 0.792%; in assay [17] it was -0.0867%.

`CC(=O)C(C)O` (centres undefined) [acetoin]: the “relative induction of RFP reporter” value in assay [2] is 0.00953%; in [3] it was -0.805%; in [4], -0.0473%; in assay [5], -6.92%; in assay [6], -1.36%; in assay [7], -0.195%. The “relative induction of RFP reporter” value in assay [18] was 0.00159%; in [8] it was -0.507%; in assay [9], -0.169%; in assay [10] it was -0.461%; in [11], -0.0229%; in assay [12], 0.102%. Further, the “relative induction of RFP reporter” value in assay [13] was -0.695%; in assay [14] it was -0.0013%; in [15] it was -1.85%; in assay [16], -1.61%; in assay [17], 0.0808%.

Regarding `O=C(O)c1ccccc1`, in [9], the “relative induction of RFP reporter” value is 0.00574%.

As for `NCC(=O)O` [glycine], the “relative induction of RFP reporter” value in [19] was -0.038%; in assay [20], -0.0181%; in [21] it was 0.0164%; in assay [22], -5.21%; in [23], 0.401%; in assay [24], -0.178%. Also, the “relative induction of RFP reporter” value was 0.211% in [25]; 0.0163% in assay [26]; -0.454% in assay [27]; 0.00408% in [28]; -0.415% in assay [29]; -0.384% in assay [30]. For the same compound, the “relative induction of RFP reporter” value in [31] is 0.0965%; in assay [32], 0.812%; in assay [33] it was -0.0501%; in assay [34], 0.0153%; in assay [35] it was -0.252%; in assay [36], 0.354%. Moreover, the “relative induction of RFP reporter” value in assay [37] stood at 0.274%.

As for `NCCS(=O)(=O)O` [taurine], the “relative induction of RFP reporter” value is -0.255% in [19]; -0.0412% in assay [20]; -0.0223% in assay [21]; -0.473% in [22]; -1.59% in assay [23]; -0.142% in assay [24]. For the same compound, the “relative induction of RFP reporter” value was -0.215% in assay [25]; 0.0156% in assay [26]; 0.934% in assay [27]; 3.14% in assay [28]; -0.395% in assay [29]; -0.387% in assay [30]. The “relative induction of RFP reporter” value was 2.29% in [31]; 0.0679% in assay [32]; -0.494% in [33]; 0.00496% in assay [34]; -0.468% in [35]; -0.555% in [36]. For the same compound, the “relative induction of RFP reporter” value in [37] came out at 0.38%.

Turning to `O=C(O)C1CCCCC1` [cyclohexane-1-carboxylate], the “relative induction of RFP reporter” value is 2.02% in [1]; -0.0317% in assay [2]; -8.69% in [5]; -0.578% in [6]; -0.0345% in assay [7]; -0.0105% in [18]. The “relative induction of RFP reporter” value is -0.348% in assay [8]; -0.211% in assay [9]; -0.472% in [10]; 0.0396% in assay [11]; 2.19% in assay [12]; 0.127% in assay [13]. The “relative induction of RFP reporter” value in assay [14] is -0.00651%; in assay [15], -0.97%; in assay [16], 2.49%; in assay [17], 0.233%.

On to `N[C@@H](Cc1ccccc1)C(=O)O` [L-phenylalanine], for which the “relative induction of RFP reporter” value in assay [1] is -1.77%; in assay [2] it was -0.0146%; in [3], -0.263%; in assay [4], -0.0737%; in assay [5], -4.81%; in assay [6], -2.3%. Besides, the “relative induction of RFP reporter” value in [7] is 57.7%; in assay [18], 0.00484%; in assay [8] it was -1.24%; in [9], -0.267%; in assay [10], -0.485%; in assay [11], -0.0265%. The “relative induction of RFP reporter” value in assay [12] was 0.153%; in [13] it was -1.38%; in [14], 0.00514%; in assay [15], -1.94%; in assay [16], -2.37%; in [17] it was -0.26%.

For `O=C(O)C(=O)c1ccccc1` [phenylglyoxylate], the “relative induction of RFP reporter” value in assay [1] is -2.12%; in [2], -0.003%; in assay [3], -0.214%; in [4], 16.8%; in assay [6], -2.13%; in assay [7], -0.159%. For the same compound, the “relative induction of RFP reporter” value in [18] was 0.00691%; in [8], -1.44%; in assay [9] it was -0.114%; in assay [11], 0.0193%; in assay [12], -0.379%; in assay [13] it was -1.19%. The “relative induction of RFP reporter” value in [14] is -0.00891%; in assay [15], -2.28%; in [16], -1.12%; in assay [17], -0.288%.

With `O=C(O)c1ccccc1` [benzoate], the “relative induction of RFP reporter” value in assay [1] was 4.78%; in assay [2], -0.00267%; in assay [3], -0.805%; in assay [5], -1.25%; in [6], -2.52%; in assay [7], -0.127%. For the same compound, the “relative induction of RFP reporter” value in assay [18] was 0.078%; in assay [8], -0.947%; in [10], -0.295%; in assay [11], -0.0427%; in assay [12], -0.474%; in assay [13], -0.493%. For the same compound, the “relative induction of RFP reporter” value is -0.0138% in assay [14], -1.5% in assay [15], -1.2% in [16] and -0.0216% in assay [17].

The record behind these values is the supplement of paper PMC7057948, “A genome-wide approach for identification and characterisation of metabolite-inducible systems” (Nature Communications, 2020).
